From the supplement of paper PMC3545927
Some of the results follow. The hit rate among all sequences tested is not known here.

Molecular target: furin, P09958
Assay: furin cleavage Z-score vs untreated control; higher = more cleavage, active = 3.5 or more, inactive = 1 or less, 8 variable residues between constant flanks
Procedure: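 Multiplexed peptide-cDNA fusion cleavage assay. 8-mer variable peptides flanked by constant Cys-Ala (N-term) and Ala-Gly-Asn-Ala-Ser-Ala-Ser-Ala (C-term) and conjugated to a cDNA oligonucleotide were bead-immobilised via the N-terminus. They were treated with purified furin at a 1:10 enzyme:substrate ratio in 50 mM HEPES pH 7.5, 1 mM CaCl2, 100 mM NaCl for 7.5, 15 or 30 min. Released cDNA was counted by next-generation sequencing, and log counts versus no-furin controls were lowess-adjusted and converted to robust Z-scores.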

Sequence of furin, P09958 (P09958 whole entry): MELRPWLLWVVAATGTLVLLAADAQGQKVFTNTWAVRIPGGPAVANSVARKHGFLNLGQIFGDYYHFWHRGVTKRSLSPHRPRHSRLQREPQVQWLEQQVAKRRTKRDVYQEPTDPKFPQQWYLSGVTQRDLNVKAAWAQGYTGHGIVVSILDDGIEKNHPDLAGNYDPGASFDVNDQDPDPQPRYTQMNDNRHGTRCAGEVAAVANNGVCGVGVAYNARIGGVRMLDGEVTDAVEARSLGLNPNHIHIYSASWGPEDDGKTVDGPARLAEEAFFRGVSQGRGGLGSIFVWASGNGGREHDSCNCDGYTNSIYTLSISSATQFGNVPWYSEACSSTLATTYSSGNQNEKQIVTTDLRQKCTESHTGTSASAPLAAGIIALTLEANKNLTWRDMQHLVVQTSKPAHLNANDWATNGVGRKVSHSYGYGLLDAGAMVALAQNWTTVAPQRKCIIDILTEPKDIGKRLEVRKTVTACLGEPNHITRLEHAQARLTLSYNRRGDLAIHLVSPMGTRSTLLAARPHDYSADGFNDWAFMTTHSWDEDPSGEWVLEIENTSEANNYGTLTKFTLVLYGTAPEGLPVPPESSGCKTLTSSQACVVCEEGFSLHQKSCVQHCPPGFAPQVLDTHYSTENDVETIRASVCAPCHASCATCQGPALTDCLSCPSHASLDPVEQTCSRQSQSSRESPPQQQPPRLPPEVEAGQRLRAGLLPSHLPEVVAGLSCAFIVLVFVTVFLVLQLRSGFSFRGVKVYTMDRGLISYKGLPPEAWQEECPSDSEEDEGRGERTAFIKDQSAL

Sequence	furin cleavage Z-score (7.5 min)	furin cleavage Z-score (15 min)	furin cleavage Z-score (30 min)
CATKPCSGSWAGNASASA [HC1854]	-0.725 (inactive)	-0.656 (inactive)	-1.12 (inactive)
CAEVTTPCSGAGNASASA [HC1970]	0.193 (inactive)	-0.206 (inactive)	-0.0766 (inactive)
CARRRRGAPEAGNASASA [FS-2297]	6.8 (active)	6.5 (active)	6.23 (active)
CARRRRGALRAGNASASA [FS-2787]	3.24	5.07 (active)	6.59 (active)
CARARREALRAGNASASA [FS-2326]	7.37 (active)	9.91 (active)	7.3 (active)
CARRRRVVPEAGNASASA [FS-2082]	1.92	5.11 (active)	6.08 (active)
CAVDVVCCSMAGNASASA [HC2110]	-1.67 (inactive)	-0.512 (inactive)	-0.588 (inactive)
CAWRNRKKKTAGNASASA [FS-575]	-0.592 (inactive)	-0.739 (inactive)	-1.25 (inactive)
CAGLVPRGSGAGNASASA [TR8]	-1.24 (inactive)	-1.44 (inactive)	-1.84 (inactive)
CAMEECSFHLAGNASASA [HC1727]	2.23	-1.03 (inactive)	1.18
CASYSWTGALAGNASASA [HC1372]	-0.915 (inactive)	-0.282 (inactive)	0.0526 (inactive)
CASGENLPYLAGNASASA [HC950]	-0.962 (inactive)	0.134 (inactive)	-0.522 (inactive)
CAVGGVYLLPAGNASASA [HC176]	1.19	0.0945 (inactive)	0.538 (inactive)
CARKRRANSLAGNASASA [FS-3194]	6.54 (active)	9.21 (active)	5.81 (active)
CASFRRAFLIAGNASASA [FS-2322]	-1.89 (inactive)	-0.15 (inactive)	-1.34 (inactive)
CARKRRAVLTAGNASASA [FS-2971]	8.83 (active)	12.7 (active)	10.3 (active)
CARKRRALLIAGNASASA [FS-3258]	5.47 (active)	5.56 (active)	8.18 (active)
CAKKRTVVLTAGNASASA [HC1325]	-0.725 (inactive)	-0.173 (inactive)	0.000165 (inactive)
CAEPDVAVLTAGNASASA [HC1243]	0.073 (inactive)	0.723 (inactive)	-1.2 (inactive)
CAINALSNSLAGNASASA [HC1382]	-0.629 (inactive)	-0.0116 (inactive)	0.458 (inactive)
CARKFRSGLIAGNASASA [FS-2152]	-0.364 (inactive)	0.099 (inactive)	-0.282 (inactive)
CARQQRDEETAGNASASA [FS-2401]	-0.691 (inactive)	-0.187 (inactive)	-3.21 (inactive)

Sequence	furin cleavage Z-score (7.5 min)	furin cleavage Z-score (15 min)	furin cleavage Z-score (30 min)
CARPRRILNTAGNASASA [FS-2441]	-2.76 (inactive)	0.234 (inactive)	0.846 (inactive)
CARKRRNLETAGNASASA [FS-2700]	7.71 (active)	8.41 (active)	8.69 (active)
CATRCFDSTVAGNASASA [HC1481]	1.01	0.491 (inactive)	0.363 (inactive)
CAILQASLLKAGNASASA [HC611]	-0.334 (inactive)	-0.703 (inactive)	-0.0413 (inactive)
CASTPCSACLAGNASASA [HC2560]	0.847 (inactive)	-0.78 (inactive)	0.791 (inactive)
CAILEVVTSTAGNASASA [HC2264]	-1.51 (inactive)	-0.366 (inactive)	0.122 (inactive)
CAMTECSQHLAGNASASA [HC1698]	0.478 (inactive)	0.668 (inactive)	0.28 (inactive)
CAVTCCSMSYAGNASASA [HC2018]	0.12 (inactive)	-1.47 (inactive)	-1.48 (inactive)
CANAEDVVCCAGNASASA [HC1367]	-0.652 (inactive)	-1.38 (inactive)	-0.581 (inactive)
CAISERQARFAGNASASA [FS-171]	0.813 (inactive)	-0.669 (inactive)	1.86
CAIDTLTCGFAGNASASA [HC222]	0.261 (inactive)	-0.013 (inactive)	0.099 (inactive)
CANCSRKRRTAGNASASA [FS-551]	9.83 (active)	9.81 (active)	7.5 (active)
CAVVNRKARFAGNASASA [FS-208]	6.98 (active)	8.16 (active)	8.51 (active)
CAIDRRIARFAGNASASA [FS-539]	1.87	1.35	3.96 (active)
CAPGSRKRRTAGNASASA [FS-1147]	11.2 (active)	13.8 (active)	9.92 (active)
CANCSIYPGHAGNASASA [HC313]	0.763 (inactive)	-0.054 (inactive)	0.871 (inactive)
CANCSREARGAGNASASA [FS-832]	-1.13 (inactive)	-0.942 (inactive)	-0.54 (inactive)
CASTPCSMHLAGNASASA [HC2526]	0.123 (inactive)	0.577 (inactive)	0.242 (inactive)
CAVHGCPLPPAGNASASA [HC1316]	-0.297 (inactive)	0.367 (inactive)	0.0305 (inactive)
CAEEECSQHLAGNASASA [HC1672]	0.0201 (inactive)	1.31	0.995 (inactive)
CAGDRVYIHPAGNASASA [EK2]	-0.225 (inactive)	-0.247 (inactive)	-0.383 (inactive)
CAMEHCSQHLAGNASASA [HC1715]	-0.776 (inactive)	-0.0908 (inactive)	0.617 (inactive)
